# Assay results from PubChem BioAssay AID1851 (National Center for Advancing Translational Sciences (NCATS), 2009).
# The whole screen tested about 16,000 compounds, of which about 2,600 (16%) were called active. Inconclusive results (about 20%) are left out. Calls follow the shape of the dose curve; as a rule, active = well fitted curve in the direction sought with a large enough effect; inconclusive = small, poorly fitted or top-dose-only effect, or effect the other way; inactive = no such curve, though single readings can be large or run the other way. Not all results are given here. Some compounds were tested as several samples or in several runs, with calls that do not always agree.
# Target: Cytochrome P450 2D6 (Homo sapiens) (UniProt P10635)
# Sequence (P10635 whole entry, looked up): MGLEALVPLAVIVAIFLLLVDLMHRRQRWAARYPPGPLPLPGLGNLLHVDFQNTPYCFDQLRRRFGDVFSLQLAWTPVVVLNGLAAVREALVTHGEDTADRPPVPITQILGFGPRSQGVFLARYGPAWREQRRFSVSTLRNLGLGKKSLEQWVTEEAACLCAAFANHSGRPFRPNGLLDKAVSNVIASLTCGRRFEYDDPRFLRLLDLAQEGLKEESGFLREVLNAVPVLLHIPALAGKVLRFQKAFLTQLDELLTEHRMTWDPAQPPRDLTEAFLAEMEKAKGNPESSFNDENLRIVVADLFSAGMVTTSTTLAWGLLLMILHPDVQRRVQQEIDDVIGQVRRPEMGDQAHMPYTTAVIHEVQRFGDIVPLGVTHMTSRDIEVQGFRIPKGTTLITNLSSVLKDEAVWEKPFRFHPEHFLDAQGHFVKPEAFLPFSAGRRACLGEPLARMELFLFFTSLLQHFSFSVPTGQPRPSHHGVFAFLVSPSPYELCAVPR
# Assay: Cytochrome panel assay with activity outcomes
# Conditions: recombinant CYP, pro-luciferin dealkylation, luminescence, p450-cyp2d6; series mostly up to 57.1 µM; activity, negative = inhibition: at the top concentration
# % is scaled to controls: 0 for no effect and ±100 for the full control effect.
Compound,"activity, negative = inhibition",AC50
COc1ccc(C(=O)N2CCC3(CCN(C(=O)Nc4cccc(F)c4)CC3)CC2)cc1,–,inactive
COc1ccc(CC(=O)Nc2ccc(-c3noc(-c4cccc(OC)c4)n3)cc2)cc1,28.9% (inactive),–
COc1ccc(Cc2ccccc2C(=O)O)c2ccccc12,11.8% [at 11.4 µM] (inactive),–
O=C(CSCc1ccccc1)Nc1ccc(S(=O)(=O)N2CCOCC2)cc1,–,6.31 µM (active)
FC(F)(F)c1ccccc1-c1cncnc1NCc1cccs1,–,15.8 µM (active)
CN1CCc2nc(N)nc(-c3nc(N)nc4c3CN(C)CC4)c2C1,8.94% [at 11.4 µM] (inactive),–
CS(=O)(=O)N1CCC[C@@]2(CCN(c3ncccn3)C2)C1,3.87% (inactive),–
COC(=O)[C@@]1(Cc2ccc(OC)cc2)[C@H]2c3cc(C(=O)N4CCCC4)n(Cc4cc(F)cc5c4OCOC5)c3C[C@H]2CN1C(=O)c1ccccc1,-3.21% (inactive),–
CCOC(=O)N1N=C(c2ccccc2)CC1(O)C(F)(F)F (stereo unspecified),3.62% (inactive),–
O=[N+]([O-])c1cc(/C=N/O)ccc1SCc1ccccc1,16% (inactive),–
CCNc1nnc(-c2ccncc2)s1,-6.69% (inactive),–
Cc1ccccc1-c1nc(-n2ccnc2)c2ccccc2n1,–,15.8 µM (active)
O=C(NCc1ccco1)c1ccc2c(=O)n(-c3ccccc3)c(=S)[nH]c2c1,5.2% (inactive),–
O=C1c2ccccc2C(Cc2ccncc2)(Cc2ccncc2)c2ccccc21,0.345% (inactive),–
C/C(CCN1CCCc2nc(C)c(C)cc21)=N\O[C@@H](C)CN1CCCCc2nc(C)c(C)cc21,-11.7% [at 11.4 µM] (inactive),–
CC(C)(C)c1ccc(OCC(=O)O)c(Cl)c1,12.8% [at 11.4 µM] (inactive),–
O=c1c(-c2ccc(Cl)cc2)nc2cncnc2n1Cc1ccccc1Cl,-1.46% (inactive),–
COc1ccc(NC(=O)N2CCCC3(CCN(S(C)(=O)=O)CC3)C2)cc1,-0.845% (inactive),–
O=C(N/N=C/c1cccc(F)c1)c1csc2c1CCCC2,-28.5% (inactive),–
O=C(Oc1ccccc1)N1CCC2(CCCN(c3ccccc3)C2)CC1,-6.41% (inactive),–
O=C(Nc1ccccc1)OC[C@H](CN1CCCCC1)OC(=O)Nc1ccccc1,–,0.398 µM (active)
CC(C)N(CCNC(=O)C1CCN(S(=O)(=O)N2CCOCC2)CC1)Cc1ccccc1,-20.1% (inactive),–
Fc1cc2nc(-c3ccncc3)[nH]c2cc1F,–,12.6 µM (active)
NS(=O)(=O)c1ccc(CNC(=O)/C=C/c2c(Cl)cccc2Cl)cc1,-21.5% (inactive),–
CCc1cccc(N(C)C(N)=Nc2cccc3ccccc23)c1,–,0.2 µM (active)
O=c1cc(CN2CCN(c3ccc(F)cc3)CC2)c2cc3c(cc2o1)CCCC3,-19.7% (inactive),–

Compound,"activity, negative = inhibition",AC50
CC(C)NC(=O)N1CCC2(CC1)CCN(C(=O)c1ccco1)CC2,3.08% (inactive),–
FC(F)(F)c1ccccc1-c1nc(Nc2ccncc2)c2ccccc2n1,–,25.1 µM (active)
CN(C)CCCN1c2ccccc2C(C)(C)c2ccccc21,–,3.98 µM (active)
Cc1nn(C(C)C(=O)Nc2sc3c(c2C#N)CCCC3)c(C)c1[N+](=O)[O-] (stereo unspecified),1.12% (inactive),–
O=C(O)CCCCCNC(=O)c1ccccc1Br,15.5% (inactive),–
COc1ccc(NC(=O)N2CCCC3(CCN(C(=O)c4ccco4)CC3)C2)cc1,1.44% (inactive),–
O=C(CCc1nc(-c2ccccc2)c(-c2ccccc2)o1)OCc1ccc(Cl)cc1,-26.9% (inactive),–
Cn1cc(-c2nc3cncnc3n(C3CC3)c2=O)c2ccccc21,1.12% (inactive),–
CSc1nc(C)c(CCOC(=O)c2ccccc2)c(=O)[nH]1,-10.1% (inactive),–
Clc1ccc(-c2nnc(CCc3ccccc3)o2)c(Cl)c1,–,11.2 µM (active)
CN(C)Cc1ccccc1-c1nccc(N(C)Cc2ccco2)n1,–,0.794 µM (active)
CC1CCCC(NC(=O)C2CCN(S(=O)(=O)N3CCOCC3)CC2)C1C (stereo unspecified),–,inactive
COc1cccc(Nc2ncc3nc(C)c(=O)n(CCc4ccccc4)c3n2)c1,-2.27% (inactive),–
CCOc1ccc(NC(=O)CN2CCN(S(=O)(=O)c3ccc(Cl)cc3)CC2)cc1,-13% (inactive),–
Cc1cc(OC(=O)c2ccc(Cl)cc2)cc(=O)n1C,-10.9% (inactive),–
CCOC(=O)N1CCC(NC(=O)CSCc2cnn(-c3ccccc3)c2-n2cccc2)CC1,-28.7% (inactive),–
COC(=O)[C@@]1(Cc2ccc(OC)cc2)[C@H]2c3cc(C(=O)N(C)C)[nH]c3C[C@H]2CN1C(=O)c1ccccc1,-14.8% (inactive),–
CCOC(=O)c1c(NC(=O)/C=C/c2ccc3c(c2)OCO3)sc(C)c1CC,-4.86% (inactive),–
COc1ccc(NC(=O)Cn2cccc2)c(OC)c1,-17.6% (inactive),–
Cn1c(=O)c(-c2ccc(Cl)cc2)nc2cnc(Oc3cccc(Cl)c3)nc21,0.522% (inactive),–
O=C(c1ccccc1)c1ccc(OCC(O)CN2CCN(Cc3ccccc3)CC2)cc1 (stereo unspecified),–,3.16 µM (active)
N#Cc1ccc(CN2CC3(CCN(C(=O)c4cccc(F)c4)CC3)C2)cc1,-5.46% (inactive),–
C=C1C(=O)O[C@@H]2[C@H]3O[C@]3(C)CCC=C(C)CC[C@@H]12,2.63% (inactive),–
COc1cc(C2C(C#N)=C(N)N(c3sc4c(c3C#N)CCCC4)C3=C2C(=O)CC(C)(C)C3)cc(OC)c1OC (stereo unspecified),9.61% (inactive),–
Cc1cc(-c2ccccc2)[nH]c(=O)c1S(=O)(=O)c1ccc(Cl)cc1,-13.2% (inactive),–
O=C1N=C2SCCN2/C1=C\c1c(Cl)cccc1Cl,-4.25% (inactive),–

Compound,"activity, negative = inhibition",AC50
CSc1c(-c2ccccc2)nc2ccc(Cl)cc2c1C(=O)O,0.481% (inactive),–
Cc1ccc(S(=O)(=O)/N=C2/NC(=O)/C(=C/c3cccnc3)S2)cc1,-9.7% (inactive),–
Cc1cc2nc(C3CCCN(C(=S)Nc4ccccc4)C3)[nH]c2cc1C (stereo unspecified),-7.35% (inactive),–
Cc1nc2cnc(Oc3ccccc3)nc2n(C2CC2)c1=O,-9.58% (inactive),–
CCNc1ncc2nc(-c3ccc(OC)cc3)c(=O)n(Cc3ccc(F)cc3)c2n1,6.64% (inactive),–
Cc1cccc(-n2c(Cn3nc(C)c([N+](=O)[O-])c3C)n[nH]c2=S)c1,3.45% (inactive),–
CCC1=NN(C(=O)CCc2ccccc2)C(O)(C(F)(F)F)C1 (stereo unspecified),-38.3% (inactive),–
COc1ccc(/C=C2\OC(=O)c3c(OC)cccc32)cc1OC,-3.99% (inactive),–
Cc1ccc(C(=O)Nc2ccccc2Oc2ccccc2)cc1[N+](=O)[O-],-27% (inactive),–
O=C(Nc1ccc(Nc2ccc3c(c2)C(=O)c2ccccc2C3=O)c2c1C(=O)c1ccccc1C2=O)c1ccccc1,-5.75% [at 11.4 µM] (inactive),–
N[C@@H](Cc1cnc[nH]1)C(=O)O,2.38% (inactive),–
C/C(=C\c1ccc(Cl)cc1)C(C)(C)C(=O)O,6.46% [at 11.4 µM] (inactive),–
CN(C)c1ccc(-c2cc(N(C)Cc3ccco3)ncn2)cc1,–,7.94 µM (active)
Cc1ccc(N[C@H](c2ccccc2)c2ccc3cccnc3c2O)cc1,-11.8% [at 11.4 µM] (inactive),–
O=C(CSc1nc2ccccc2c(=O)n1NC(=O)c1ccccc1)c1ccc(Cl)cc1,1.17% (inactive),–
CCOC(=O)c1cc2c(=O)n3ccccc3nc2n(CCCOC)c1=NC(=O)C(C)(C)C,-7.61% (inactive),–
N#Cc1cccc(-c2nc(NCc3cccnc3)c3ccccc3n2)c1,-8.94% (inactive),–
CCn1c2ccccc2c2cnc(N=CN(C)C)c(C#N)c21,–,1.41 µM (active)
COc1ccc(N(C)S(=O)(=O)c2ccc3c(c2)CCC(=O)N3)cc1,-12.3% (inactive),–
O=S(=O)(c1ccccc1)N1CCC2(CC1)CN(C(c1ccccc1)c1ccccc1)C2,–,2.51 µM (active)
COCCn1c(=O)c(-c2ccc(OC)cc2)nc2cnc(N3CCOCC3)nc21,8.27% (inactive),–
COc1ccccc1NC(=O)c1nn(-c2cccc(C(F)(F)F)c2)ccc1=O,-12.9% (inactive),–
COc1ccc(-c2nc3cnc(Nc4ccccc4)nc3n(Cc3cccs3)c2=O)cc1,0.596% (inactive),–
O=C(CSc1ccccc1)Nc1ccc(N2CCN(c3ccccc3)CC2)c(F)c1,-5.65% (inactive),–
COc1ccc(Nc2ncc3c(n2)CC(c2ccc(C)cc2)CC3=O)cc1 (stereo unspecified),-9.28% (inactive),–
Cc1cc2c(nc1C)CCCN2CC(O)CN1CCCc2nc(C)c(C)cc21,-7.07% [at 11.4 µM] (inactive),–

Compound,"activity, negative = inhibition",AC50
Cc1cc2ccc(OC(=O)c3ccc(N=C(N)N)cc3)cc2oc1=O,-7.56% [at 11.4 µM] (inactive),–
CC(=O)NCCc1ccc(O)c(O)c1,-0.325% (inactive),–
CNCC[C@H](Oc1ccccc1OC)c1ccccc1,–,1.26 µM (active) and inactive
COc1ccccc1/C=N/NC(=Nc1ccc(C)cc1)c1nc2ccccc2s1,3.23% (inactive),–
COCC(=O)N1CCC[C@@]2(CCN(Cc3ccccc3)C2)C1,–,6.31 µM (active)
COc1cccc(-c2nc(NCCNC(C)=O)c3ccccc3n2)c1,–,3.98 µM (active)
CN(C)C(=O)c1ccc(-c2cncnc2NC2CCNCC2)cc1,-15.4% (inactive),–
CCOc1ccc(CCNC(=O)CCCN2C(=O)c3ccccc3C2=O)cc1OCC,-8.45% (inactive),–
O=C(Nc1ccc2oc(-c3ccccc3F)nc2c1)c1ccc2c(c1)OCCO2,-24.9% (inactive),–
CCCCN1CCC(n2c(=O)[nH]c3ccccc32)CC1,–,3.16 µM (active)
CCOc1cccc(C2C(C(=O)c3ccc(C)o3)=C(O)C(=O)N2Cc2ccncc2)c1 (stereo unspecified),-2.19% (inactive),–
O=C(CCn1nc(-c2ccc(Cl)cc2)ccc1=O)NCc1ccccn1,-5.6% (inactive),–
COc1ccc(N2C(=O)CSC2c2cccc(F)c2)c(OC)c1 (stereo unspecified),17.9% (inactive),–
O=C(Nc1ccccc1)N1CCCC2(CCNCC2)C1,-13.6% (inactive),–
CC(=O)NCCC(=O)Nc1sc2c(c1-c1nc3ccccc3[nH]1)CCCC2,-28.3% (inactive),–
Cc1ccc(-c2nc3ccccc3s2)cc1NC(=S)NC(=O)c1ccccc1,2.81% (inactive),–
O=C(O)c1cc2cc(Cc3cccnc3)ccc2o1,5.07% (inactive),–
COC(=O)N1CCC2(CCCN(C(=O)Nc3ccc(OC)cc3)C2)CC1,2.1% (inactive),–
Cn1cc(/C=C2/SC(=O)N(CC(=O)Nc3ccc4c(c3)OCO4)C2=O)c2ccccc21,-6.65% (inactive),–
Cc1cnc(NC(=O)CCCc2nc3ccccc3s2)s1,-11% (inactive),–
CCN1CCc2nc(N)oc2CC1,-10.8% (inactive),–
CC(C)(C)c1cc2cccnc2n1Cc1cccc(F)c1,–,1.26 µM (active)
O=C(Nc1ccc2c(c1)OCCO2)c1cc2sccc2n1Cc1ccccc1,–,7.94 µM (active)
